Assay results as given in PubChem BioAssay.
Unmarked numbers belong to inactive results. Active and inactive are the calls of the source. Unless noted, no stated cut-off is given here; in the data, active means inhibition above about 33%; inactive means the rest.

Legend:
[1] = StAR promoter reporter inhibitors, counter-screen for LRH-1 inverse agonist project, cell-based, luminescence, high throughput (AID 651611; in the data active means inhibition above about 28%); settings: StAR promoter luciferase reporter counterscreen, at 3.6 µM, stronger effect = higher value
[2] = target: Nuclear receptor subfamily 5 group A member 2 (Homo sapiens) (UniProt O00482); test: NR5A2 activity suppression in reporter cells – cell-based, luminescence, confirmation (AID 651613; in the data active means inhibition above about 42%;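 further: HEK293T cells co-transfected with LRH-1 and StAR promoter luciferase reporter; 0% = vehicle wells and 100% = parental cells lacking receptor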); settings: cell-based LRH-1 luciferase reporter, inverse agonism; at 3.6 µM; stronger effect = higher value
[3] = target: Steroidogenic factor 1 (Homo sapiens) (UniProt Q13285); test: inverse agonism at SF1 nuclear receptor – cell-based, luminescence, high throughput, counter-screen for LRH-1 inverse agonist project (AID 651614; in the data active means inhibition above about 44%;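 further: cells cotransfected with StAR promoter reporter and SF1 expression vector; 0% = vehicle on cells with receptor and 100% = vehicle on cells lacking receptor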); settings: cell-based SF1 luciferase reporter, at 3.6 µM, stronger effect = higher value
[4] = compounds suppressing VP16-driven luciferase signal – cell-based, luminescence, high throughput, counter-screen for LRH-1 inverse agonist project (AID 651615); settings: Gal4-VP16 luciferase reporter cells, at 3.6 µM, stronger effect = higher value

Steroidogenic factor 1 (Homo sapiens), sequence (Q13285 whole entry, looked up, the tested form may be a part): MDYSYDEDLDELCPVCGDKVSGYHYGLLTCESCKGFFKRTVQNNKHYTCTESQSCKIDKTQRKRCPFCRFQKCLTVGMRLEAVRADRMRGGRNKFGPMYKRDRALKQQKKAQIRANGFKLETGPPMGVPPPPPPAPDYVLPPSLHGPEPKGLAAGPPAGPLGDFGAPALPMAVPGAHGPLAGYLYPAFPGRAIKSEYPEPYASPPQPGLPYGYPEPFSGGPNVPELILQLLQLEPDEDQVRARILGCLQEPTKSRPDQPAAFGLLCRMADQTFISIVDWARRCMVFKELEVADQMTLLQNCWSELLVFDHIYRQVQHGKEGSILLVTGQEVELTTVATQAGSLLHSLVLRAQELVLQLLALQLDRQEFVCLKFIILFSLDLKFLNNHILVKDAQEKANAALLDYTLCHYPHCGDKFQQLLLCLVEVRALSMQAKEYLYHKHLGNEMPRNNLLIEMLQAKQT
Nuclear receptor subfamily 5 group A member 2 (Homo sapiens), sequence (O00482 whole entry, looked up): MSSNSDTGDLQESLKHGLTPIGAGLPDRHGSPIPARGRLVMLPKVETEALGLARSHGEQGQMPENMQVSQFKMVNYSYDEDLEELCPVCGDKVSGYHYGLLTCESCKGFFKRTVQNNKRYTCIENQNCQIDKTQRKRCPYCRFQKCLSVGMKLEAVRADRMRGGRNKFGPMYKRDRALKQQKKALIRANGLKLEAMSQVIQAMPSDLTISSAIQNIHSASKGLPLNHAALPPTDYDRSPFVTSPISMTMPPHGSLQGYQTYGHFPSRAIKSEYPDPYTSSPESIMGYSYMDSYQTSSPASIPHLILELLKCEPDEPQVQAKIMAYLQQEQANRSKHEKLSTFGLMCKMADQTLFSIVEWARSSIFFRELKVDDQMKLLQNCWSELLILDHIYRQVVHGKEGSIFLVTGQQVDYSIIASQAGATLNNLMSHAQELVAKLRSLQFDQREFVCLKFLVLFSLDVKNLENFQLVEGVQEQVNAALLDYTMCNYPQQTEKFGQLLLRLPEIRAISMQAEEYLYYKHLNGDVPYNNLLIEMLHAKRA

Structure (SMILES)	inhibition [1]	inhibition [2]	inhibition [3]	inhibition [4]
COc1ccc(N2C(=O)C(Cl)=C(N3CCOCC3)C2=O)cc1	6.88%	34.9%	7.54%	7.03%
c1ccc2c(c1)C1=NCCN1c1ccccc1-2	20%	104% (active)	50.2% (active)	87.8% (active)
Clc1ccccc1-c1nc(N/N=C/c2cccnc2)c2ccccc2n1	6.03%	52.3% (active)	53.3% (active)	-7.84%
O=Cc1ccc2c(c1)CCN2Cc1ccccc1	4.56%	56.6% (active)	55.7% (active)	-34.1%
COc1cc2c(=O)[nH]c3cc([N+](=O)[O-])ccc3c2cc1[N+](=O)[O-]	-3.92%	64.6% (active)	56.6% (active)	-22.2%
O=C(Nc1cccc(S(=O)(=O)N2CCCCC2)c1)c1ccc([N+](=O)[O-])o1	33.8% (active)	67.3% (active)	69.2% (active)	-4.21%
O=C(c1ccccc1)c1ccc2nc(N3CCN(C(=O)c4ccco4)CC3)c3nncn3c2c1	3.94%	43% (active)	44.3% (active)	-14.2%
CC1CCC2(CC1)NC(=O)N(CC(=O)Nc1ccc(N3CCOCC3)cc1)C2=O (stereo unspecified)	11.8%	45.8% (active)	37.4%	-8.77%
Cc1cccc(NC(=O)CSc2ccc(-c3ccco3)nn2)c1C	4.66%	44.6% (active)	39.2%	-3.56%
C=CCNc1sc(C(=O)c2ccccc2)c(N)c1C#N	13.8%	43.6% (active)	47.7% (active)	6.37%
O=C(N/N=C/c1ccc([N+](=O)[O-])o1)c1ccc2c(c1)OCO2	37.2% (active)	78.3% (active)	91.2% (active)	-5.58%
CC(=O)c1ccc(NC(=O)COc2ccccc2C(=O)Nc2ccccc2)cc1	5.25%	54.9% (active)	45.9% (active)	-21.9%
O=C(COC(=O)C1CC1)NCCc1ccc(Cl)cc1	4.21%	45.3% (active)	39.1%	-2.95%
O=C(Cc1c(F)cccc1Cl)Nc1ccncc1	3.12%	45% (active)	43.5% (active)	-7.58%
